# Measurements reported in ChEMBL document CHEMBL3988442, “University of Dundee, Small-Polar-MMV Screening Library” (2021).
# The whole screen tested about 48,000 compounds, of which about 13,000 (27%) showed an effect of 50% or more. The list shows a part of the results.
# System: Wolbachia pipientis
# Assay: Anti-Wolbachia Cell-Based Screen
# Format: functional
# Set-up: scale not given: in the data most compounds retested in dose-response had high values
# Conditions: 5 µM
row,Compound,Percent Effect [%]
1,CN1C(=O)CCC12CCCN(Cc1nccs1)C2.O=C(O)C(F)(F)F (stereo unspecified),0.9809
2,Cc1cnc(N2CCCC3(CCCN3CC(=O)N(C)C)C2)nc1.O=C(O)C(F)(F)F (stereo unspecified),-1.71
3,O=C(c1ccc(F)c(F)c1)N1C[C@H]2CNC[C@H]2C1,-36.88
4,O=C(O)CC(O)(CC(=O)O)C(=O)O.O[C@@]1(c2ccccn2)CC[C@H]2CN(Cc3cccc(Cl)c3Cl)C[C@H]21,-2.173
5,c1cnc(N2CC[C@@H]3[C@@H]2CCN3Cc2cccs2)nc1,-7.885
6,Cc1ccc(F)cc1CC(=O)N(CCN1CCOCC1)Cc1ccco1,-4.12
7,O=C(c1csc(-c2ncccn2)n1)N1CCN2CCCCC2C1 (stereo unspecified),-3.286
8,CCS(=O)(=O)N1CC[C@H](OC)[C@H]2CN(Cc3ccncc3)C[C@H]21.O=C(O)C(F)(F)F.O=C(O)C(F)(F)F,4.967
9,CCc1ccc(OCC(=O)N2CCN(CC)CC2)cc1,-2.93
10,CC(Cc1c(F)cccc1F)NC(=O)CN(CC(N)=O)C(C)C (stereo unspecified),2.304
11,CCc1ncc(CN2CCC3(CCCN(CC4CCC4)C3)C2)cn1 (stereo unspecified),67.34
12,CC[C@H]1CN2CC[C@H]1C[C@@H]2CNC(=O)Nc1cccc(C#N)c1,1.181
13,COc1ncccc1CN1CC[C@H]2O[C@H](c3nnc(C)o3)CC[C@H]21,-0.9405
14,Cl.O=C(N[C@H]1CN[C@H]2CCCO[C@H]21)c1cscn1,6.195
15,COCCNC(=O)[C@H]1C[C@@H]2CCN(Cc3ccncc3)C[C@H]2O1.O=C(O)C(F)(F)F.O=C(O)C(F)(F)F,99.07
16,N#Cc1ccc(NC2CCN(c3ncccn3)CC2)cc1C(F)(F)F,-29.96

row,Compound,Percent Effect [%]
1,COCCN1C[C@@H]2COC[C@@H](CC(=O)NCc3cccnc3)[C@@H]2C1.O=C(O)C(F)(F)F.O=C(O)C(F)(F)F,24.5
2,Cc1nc(C(C)C)sc1C(=O)N1CCN(C2CN3CCC2CC3)CC1 (stereo unspecified),76.14
3,Cc1ncc2c(n1)CCCC2NC(=O)c1cnn(Cc2ccccc2)c1 (stereo unspecified),108
4,CC(C)N1CCO[C@H]2CN(Cc3cc[nH]n3)C[C@H]21.O=C(O)C(F)(F)F.O=C(O)C(F)(F)F,92.97
5,COCCN1CCOCC2(C1)CN(C(=O)c1conc1C)CCO2.O=C(O)C(F)(F)F (stereo unspecified),91.15
6,CCC1CNCc2cc3c(OC)ccc(OC)c3nc2O1 (stereo unspecified),82.52
7,CC[C@H](C)[C@@H](CO)NC(C)Cc1ccc(F)cc1 (stereo partly specified),95.88
8,Cc1ccc(CN2CC3(CCN(C(=O)c4cccnc4)C3)C2)o1.O=C(O)C(F)(F)F.O=C(O)C(F)(F)F,90.74
9,CC(C)C(NC(=O)c1ccccc1F)C(=O)N1CCC2(CC1)OCCO2 (stereo unspecified),-11.28
10,CNc1nccnc1C1CCN(C(C)C)CC1,92.81
11,CC(C)(O)CNc1ccc(C#N)c(C(F)(F)F)c1,7.337
12,Fc1ccccc1CN1CCCC2(CCN(c3ncccn3)C2)C1 (stereo unspecified),-4.552
13,Cc1noc(C)c1CN1CC[C@@H]2O[C@@H](COCC(C)C)CC[C@@H]21.O=C(O)C(F)(F)F,-18.54
14,CCCc1nc(C(=O)N[C@H]2COC[C@@H]2N2CCN(C)CC2)cs1,87.61
15,O=C1[C@H]2CN(Cc3ccoc3)C[C@@H]2CCN1Cc1cccnc1,-2.353
